Potency, activity change, negative = inhibition and max response data for 24 compounds are collected here from PubChem BioAssay (NCATS).

Inconclusive results are not listed. Calls of active or inactive are those of the source. Unless noted, calls follow the shape of the dose curve; as a rule, active = well fitted curve in the direction sought with a large enough effect; inconclusive = small, poorly fitted or top-dose-only effect, or another doubt; inactive = no such curve, though single readings can be large; an effect the other way counts as inactive or inconclusive.

The target of test [1] is Cytochrome P450 3A4 (Homo sapiens) (UniProt P08684). In words: qHTS Assay for Activators of Cytochrome P450 3A4 (AID 885). Also: nearly all actives have a fitted effect of over 65% in size. In a few lines: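 Using 20nM recombinant human CYP3A4 in potassium phosphate (200mM), substrate Luciferin-PPXE at 25uM, luminescent luciferin detection followed a 60-min RT NADPH reaction; data scaled to 57 uM ketoconazole.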
A short description of test [2]: Confirmation and Secondary Assay for Modulators of Hemoglobin Beta Chain Splicing at IVS2 654 locus (AID 910).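 Also: HeLa cells stably carrying EGFP split by mutant beta-globin IVS2-654 intron; % of control where 0% means no effect.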 Put shortly: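 HeLa cells stably expressing EGFP interrupted by β-globin IVS2-654 intron, seeded overnight in Opti-MEM/2% FCS, then treated 2 days at 37 °C. Restored splicing read as total peak GFP intensity per well by laser scanning cytometry (488 nm excitation, 500–520 nm emission); 500 nM antisense PNA as control.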

Test [3] in a line: Confirmation and Secondary Assay for Modulators of Hemoglobin Beta Chain Splicing at IVS2 705 locus (AID 930).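 Also: HeLa cells stably expressing the EGFP-705 splicing reporter; GFP fluorescence per well restored by corrected splicing of the IVS2-705 intron in EGFP; % of control where 0% means no effect.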 In a few lines:
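Read-out: total peak GFP fluorescence per well (488 nm excitation, 500-520 nm emission) by laser-scanning cytometry. Cells: HeLa EGFP-705 splicing reporter, 2 days compound exposure in Optimem/2% FCS.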

The nature of test [4]: qHTS Assay for Lipid Storage Modulators (AID 1519; calls by dose curve; as to activity change, negative = inhibition: % is scaled to controls: 0 for no effect and ±100 for the full control effect). Particulars: Drosophila S3 cells, BODIPY lipid droplet/cell ratio, laser cytometry, cells loaded with oleic acid; for activity change, negative = inhibition: at 57.5 µM (top of the series). Put shortly:
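Cells seeded at 5,000 per well were treated with compounds over a concentration series and loaded with oleic acid (400 uM, as added). Lipid droplet fluorescence (488 nm excitation, 500-530 nm channel) was read by laser-scanning cytometry and normalized to 20 uM Triacsin C.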
(In general: Quantitative high-throughput screening tests each substance at several concentrations.)

Test [5] deals with Ubiquitin carboxyl-terminal hydrolase 1 (Homo sapiens) (UniProt O94782). In words: Inhibitors of USP1/UAF1: Pilot qHTS (AID 504865). Also: nearly all actives have a fitted effect of over 35% in size. Also: potency is read from the fitted curve at half-maximal effect.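 As to activity change, negative = inhibition: rhodamine fluorescence freed from ubiquitin-rhodamine substrate followed over time; top concentration of the series differs between compounds; % is scaled to controls: 0 for no effect and ±100 for the full control effect.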 Put shortly:
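Kinetic fluorescence assay: 1nM USP1/UAF1, 15 min compound preincubation, then 150nM Ub-Rho; 480/540 nm.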

[6] abbreviates: measured here: cell count channel max response.
Where [7] appears, read: measured here: lipid channel max response.

Cytochrome P450 3A4 (Homo sapiens), sequence (P08684 whole entry, looked up): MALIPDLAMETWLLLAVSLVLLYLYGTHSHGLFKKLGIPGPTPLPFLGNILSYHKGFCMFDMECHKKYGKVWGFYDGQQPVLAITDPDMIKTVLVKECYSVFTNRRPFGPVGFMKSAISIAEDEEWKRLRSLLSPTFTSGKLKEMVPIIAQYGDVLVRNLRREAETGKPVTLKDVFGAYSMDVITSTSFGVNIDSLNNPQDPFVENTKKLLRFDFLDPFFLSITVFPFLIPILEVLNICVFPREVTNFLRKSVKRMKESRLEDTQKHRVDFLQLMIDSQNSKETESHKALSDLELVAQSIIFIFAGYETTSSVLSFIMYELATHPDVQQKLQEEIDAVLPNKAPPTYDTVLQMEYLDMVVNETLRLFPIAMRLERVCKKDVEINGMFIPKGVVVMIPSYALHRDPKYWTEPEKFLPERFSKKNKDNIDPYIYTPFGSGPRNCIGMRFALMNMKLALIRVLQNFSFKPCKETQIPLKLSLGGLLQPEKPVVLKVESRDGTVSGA
Ubiquitin carboxyl-terminal hydrolase 1 (Homo sapiens), sequence (O94782 whole entry, looked up): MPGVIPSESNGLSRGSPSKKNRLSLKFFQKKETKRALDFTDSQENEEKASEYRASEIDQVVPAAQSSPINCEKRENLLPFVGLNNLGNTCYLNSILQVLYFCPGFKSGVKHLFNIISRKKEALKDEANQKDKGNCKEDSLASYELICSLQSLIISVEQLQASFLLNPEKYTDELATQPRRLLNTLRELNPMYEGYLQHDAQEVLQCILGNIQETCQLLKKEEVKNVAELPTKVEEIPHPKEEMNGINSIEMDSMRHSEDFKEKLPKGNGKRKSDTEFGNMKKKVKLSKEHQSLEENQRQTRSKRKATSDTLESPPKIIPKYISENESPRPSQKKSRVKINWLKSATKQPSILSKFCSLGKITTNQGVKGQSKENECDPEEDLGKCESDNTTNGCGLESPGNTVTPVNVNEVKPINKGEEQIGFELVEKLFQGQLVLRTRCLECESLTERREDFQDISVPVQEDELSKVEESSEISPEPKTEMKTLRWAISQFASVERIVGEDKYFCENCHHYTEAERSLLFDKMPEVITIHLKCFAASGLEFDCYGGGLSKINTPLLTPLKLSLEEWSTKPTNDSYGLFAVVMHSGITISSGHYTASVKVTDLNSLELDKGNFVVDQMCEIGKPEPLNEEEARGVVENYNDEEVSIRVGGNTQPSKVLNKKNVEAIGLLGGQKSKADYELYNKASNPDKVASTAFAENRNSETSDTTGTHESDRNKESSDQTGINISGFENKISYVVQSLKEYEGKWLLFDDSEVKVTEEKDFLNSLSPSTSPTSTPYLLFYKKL

With `COC(=O)c1cc(OC)c(=O)c2c(OC)c(OC)ccc2c1`, the Potency entry in test [1], in test [2], in test [3] and in test [5] was “inactive” throughout. Further, the activity change, negative = inhibition in test [4] was 6.06% (inactive). For the same compound, the max response in test [4] (setting [6]) was -2.75%; in test [4] (setting [7]), 7.78%.

For the compound `COC(=O)c1c(C)cc(OC)cc1O`, the Potency entry in test [1], in test [2], in test [3] and in test [5] was “inactive” throughout. For the same compound, in test [4], the activity change, negative = inhibition is 8.17% (inactive). In addition, the max response came out at 10% in test [4] (setting [6]) and 23.5% in test [4] (setting [7]).

As to `COc1cc(OC)c2c(=O)c(O)c(-c3ccc(OC)c(OC)c3)oc2c1`, the Potency result in test [1], in test [2], in test [3] and in test [5] was “inactive” in each case. In test [4], the activity change, negative = inhibition was 4.09% (inactive). The max response worked out at 5.03% in test [4] (setting [6]) and 9.16% in test [4] (setting [7]).

In the case of `COC(=O)C1OC(=O)C2O[C@@]23[C@]2(C)C(OC(C)=O)CC4C(C)(C)C(=O)CC[C@]4(C)C2CC[C@@]13C` (stereo partly drawn), the Potency entry in test [1], in test [2], in test [3] and in test [5] was “inactive” throughout. Further, the activity change, negative = inhibition in test [4] was -1.69% (inactive). Further, the max response is -0.434% in test [4] (setting [6]) and 4.55% in test [4] (setting [7]).

Regarding `COC(=O)/C(=C1\OC(=O)C(c2ccccc2)C1=O)c1ccccc1` (stereo not drawn), the Potency result in test [1], in test [2], in test [3] and in test [5] was “inactive” each time. The activity change, negative = inhibition in test [4] is 5.87% (inactive). In addition, the max response in test [4] (setting [6]) came out at 11.1%; in test [4] (setting [7]), 17.7%.

Consider `CC1(C)CC[C@]2(C(=O)O)CC[C@@]3(C)C(=CCC4[C@@]5(C)CCC(O)[C@@](C)(CO)C5CC[C@@]43C)C2C1` (stereo partly drawn), for which the Potency entry in test [1], in test [2], in test [3] and in test [5] was “inactive” each time. Besides, in test [4], the activity change, negative = inhibition is 1.32% (inactive). Moreover, the max response amounted to 5.6% in test [4] (setting [6]) and 17.6% in test [4] (setting [7]).

Consider `C=C[C@]1(C)CC(=O)[C@@]2(O)[C@@]3(C)C(O)CCC(C)(C)C3C(O)C(OC(C)=O)[C@@]2(C)O1` (stereo partly drawn), for which the Potency result in test [1], in test [2], in test [3] and in test [5] was “inactive” each time. Also, in test [4], the activity change, negative = inhibition was 3.86% (inactive). The max response was 19.4% in test [4] (setting [6]) and 25.9% in test [4] (setting [7]).

For the compound `COc1ccc(-c2oc3cc(O[C@@H]4OC(CO)C(O)C(O)C4O)c(OC)c(O)c3c(=O)c2OC)cc1O` (stereo partly drawn), the Potency result in test [1], in test [2], in test [3] and in test [5] was “inactive” in each case. Also, the activity change, negative = inhibition in test [4] was 2.95% (inactive). Besides, the max response is -7.2% in test [4] (setting [6]) and -6.13% in test [4] (setting [7]).

For the compound `C=CC(C1=CC(=O)C=CC1=O)c1ccccc1` (stereo not drawn), the Potency result in test [1], in test [2], in test [3] and in test [5] was “inactive” in each case. In addition, the activity change, negative = inhibition in test [4] is 7.07% (inactive). For the same compound, the max response in test [4] (setting [6]) worked out at 8.2%; in test [4] (setting [7]) it was 16.8%.

For the compound `C=C1CCC(=O)C(C)CCC2C1CC2(C)C` (stereo not drawn), the Potency result in test [1], in test [2], in test [3] and in test [5] was “inactive” in each case. Besides, the activity change, negative = inhibition in test [4] is 1.2% (inactive). The max response is 13.1% in test [4] (setting [6]) and 14.5% in test [4] (setting [7]).

In the case of `COC1=CC(=O)C(C(=O)c2ccccc2)=CC1=O`, the Potency result in test [1], in test [2] and in test [3] was “inactive” throughout. For the same compound, the activity change, negative = inhibition in test [4] is 9.22% (inactive). Further, the max response in test [4] (setting [6]) came to 13.1%; in test [4] (setting [7]), 25.8%. In test [5], the Potency was 25.1 µM (active).

For `O=c1c(O)c(-c2ccccc2)oc2cccc(O)c12`, the Potency entry in test [1], in test [2], in test [3] and in test [5] was “inactive” throughout. Besides, the activity change, negative = inhibition in test [4] was 9.45% (inactive). Further, the values for the max response in test [4] (setting [6]) and in test [4] (setting [7]) were 9.77% and 18.2%, respectively.

Regarding `CC12CCC3C(=CCc4cc(O)ccc43)C1CCC2=O` (stereo not drawn), the Potency entry in test [1], in test [2], in test [3] and in test [5] was “inactive” throughout. In test [4], the activity change, negative = inhibition is 5.72% (inactive). The max response in test [4] (setting [6]) is -12.9%; in test [4] (setting [7]) it was -6.28%.

In the case of `Cc1cc(O)c(C=O)c(O)c1C(=O)O`, the Potency entry in test [1], in test [2], in test [3] and in test [5] was “inactive” each time. Also, the activity change, negative = inhibition in test [4] was 3.98% (inactive). Besides, the max response was 6.58% in test [4] (setting [6]) and 11.5% in test [4] (setting [7]).

For the compound `O=C(/C=C/c1ccccc1)OC1CC(O)C2(O)C=CO[C@@H](OC3OC(CO)C(O)C(O)C3O)C12` (stereo partly drawn), the Potency entry in test [1], in test [2], in test [3] and in test [5] was “inactive” each time. The activity change, negative = inhibition in test [4] was 3.28% (inactive). The max response is -10.8% in test [4] (setting [6]) and 7.13% in test [4] (setting [7]).

Turning to `C=C1CCC2C(CC2(C)C)C(=C)CC/C1=N/O` (stereo not drawn), the Potency entry in test [1], in test [2], in test [3] and in test [5] was “inactive” in each case. The activity change, negative = inhibition in test [4] was 4.06% (inactive). The max response is 4.09% in test [4] (setting [6]) and 9.2% in test [4] (setting [7]).

As for `CCCC1OC2CC3C4CCC5=CC(=O)C=CC5(C)C4C(O)CC3(C)[C@]2(C(=O)CO)O1` (stereo partly drawn), the Potency result in test [1], in test [2], in test [3] and in test [5] was “inactive” in each case. In addition, the activity change, negative = inhibition in test [4] is 8.38% (inactive). Also, the max response was 24.3% in test [4] (setting [6]) and 37.9% in test [4] (setting [7]).

Turning to `C#C[C@@]1(O)CCC2C3CCC4=CC(=O)CCC4C3CC[C@@]21CC` (stereo partly drawn), the Potency result in test [1], in test [2], in test [3] and in test [5] was “inactive” each time. Besides, the activity change, negative = inhibition in test [4] was 8.95% (inactive). The max response was 17.8% in test [4] (setting [6]) and 32.9% in test [4] (setting [7]).

On to `O=C(NC1CCCCC1)NC1CCCCC1`, for which the Potency result in test [1], in test [2], in test [3] and in test [5] was “inactive” throughout. For the same compound, in test [4], the activity change, negative = inhibition was 9.61% (inactive). Also, the max response in test [4] (setting [6]) came out at 16.8%; in test [4] (setting [7]) it was 30.7%.

Turning to `CCOC(=O)C(Cc1ccc(O)cc1)NC(C)=O` (stereo not drawn), the Potency result in test [1], in test [2], in test [3] and in test [5] was “inactive” throughout. For the same compound, in test [4], the activity change, negative = inhibition was 7.38% (inactive). Further, the max response in test [4] (setting [6]) was 6.37%; in test [4] (setting [7]), 13.9%.

As for `COc1ccc(C2CC(=O)c3ccc(OC)cc3O2)cc1` (stereo not drawn), the Potency result in test [1], in test [2], in test [3] and in test [5] was “inactive” each time. Further, the activity change, negative = inhibition in test [4] was 10.2% (inactive). The max response in test [4] (setting [6]) worked out at 32.1%; in test [4] (setting [7]) it was 45.7%.

Regarding `CC(=O)C1CCC2C3CC(C)C4=CC(=O)CC[C@@]4(C)C3C(O)C[C@@]12C` (stereo partly drawn), the Potency entry in test [1], in test [2], in test [3] and in test [5] was “inactive” each time. For the same compound, the activity change, negative = inhibition in test [4] was 8.05% (inactive). The max response in test [4] (setting [6]) was found to be 8.18%; in test [4] (setting [7]), 24.3%.

Turning to `COc1cc(O)cc(OC)c1OC`, the Potency result in test [1], in test [2], in test [3] and in test [5] was “inactive” each time. For the same compound, the activity change, negative = inhibition in test [4] is 1.28% (inactive). Also, the max response in test [4] (setting [6]) was -14%; in test [4] (setting [7]) it was -12.4%.

Regarding `CC(C)=CCOc1cc2oc(=O)ccc2cc1O`, the Potency entry in test [1], in test [2], in test [3] and in test [5] was “inactive” each time. The activity change, negative = inhibition in test [4] was 12.4% (inactive). Besides, the max response in test [4] (setting [6]) is -16.3%; in test [4] (setting [7]) it was -2.91%.
